According to PubChem BioAssay (Tox21):
Inconclusive results are not listed. Calls of active or inactive are those of the source. The call rests on the fitted dose curve.

Assay: qHTS assay to identify small molecule agonists of the AP-1 signaling pathway - cell viability counter screen (AID 1159525); further: nearly all actives have a fitted effect of over 55% in size
Settings: ME-180 (cervical carcinoma) AP-1-bla cells viability, ATP luminescence, 5 h; series mostly up to 76.8 µM; viability change, negative = cytotoxic: at the top concentration
From the text: National Center for Advancing Translational Sciences [NCATS]
NIH Chemical Genomics Center [NCGC]
U.S. Environmental Protection Agency [EPA]
National Institutes of Environmental Health Sciences [NIEHS]
National Toxicology Program [NTP]
U.S. Food and Drug Administration [FDA]
Activator protein-1 (AP-1), a transcription factor, plays an important role in tumor genesis by regulating genes involved in cell proliferation, differentiation, apoptosis, and angiogenesis. AP-1 activity is induced by a complex network of signaling pathways that involves extracellular signals, such as growth factors. The AP-1 protein complex formed from c-Fos and c-Jun binding to the AP-1 response element results in transcriptional activation of genes containing such elements within their promoter.
Low molecular weight molecules have been discovered and developed to modulate various components of these signaling pathways, for example, MAP kinase inhibitors. However, many points of pathway modulation remain untested due to the lack of chemical probes making this signaling locus of general interest.
Using a beta-lactamase reporter-gene under control of the AP-1 response element, a cell-based assay [CellSensor(TM) AP-1-bla ME-180 developed by Invitrogen Corp.] was used to measure EGF-induced signaling. The Tox21 10K library compounds were measured for their ability to positively modulate the action of EC50 EGF on reporter gene activity. Compounds were screened in a 15-pt titration series in 1536-well format. The cytotoxicity of the Tox21 compound library against this cell line was tested in parallel by measuring the intra cellular ATP content in the same wells.
Tox21 Assay Protocol Summary:
2500 cells/5uL in Opti-MEM medium containing 0.5% dialyzed FBS, 0.1 mM NEAA, 1 mM sodium pyruvate and 10 mM HEPES was dispensed into 1536-well black wall/clear bottom plates using a Multidrop dispenser and cells were cultured at 37 degrees Celsius overnight. Next day 23 nL of compounds dissolved in DMSO, positive controls or DMSO were delivered to each well using a pin tool. The plates were incubated at 37 degrees Celsius for 5 hours. 1 uL of LiveBLAzerTM B/G FRET substrate (Solution A+B+C+D) was added to each well using a Flying Reagent Dispenser. After incubated at room temperature for 2.5 hours the plates were measured on an EnVision plate reader at Excitation 405nm, Emission1=460nm and Emission 2=530nm. The %Activity was determined from the ratio of 460nm/530nm.
After the plates were read for Beta-Lactamase assay on Envision; 3 ul Cell Titer Glo (Promega) was added to measure the cytotoxicity and the plates were then incubated at RT in dark for 30 min. The luminescence was read on ViewLux (Perkin Elmer, Shelton, CT) using 6 sec exposure. ViewLux data was expressed as relative luminescence units.
For primary data analysis, raw plate reads for each titration point were first normalized relative to […] EGF control (100%) and DMSO only wells (basal, 0%).
For primary data analysis for viability assay, raw plate reads for each titration point were first normalized Tetra n-octyl ammonium bromide control (-100%) and DMSO (control, 100%).

Row | SMILES | viability change, negative = cytotoxic
1 | CC1(C)SC(C)(C)SC(C)(C)S1 | -6.01% (inactive)
2 | CCC(=O)/C=C/c1ccc(OC)cc1 | -3.47% (inactive)
3 | CCCCCOC(=O)Nc1nc(=O)n([C@@H]2O[C@H](C)[C@@H](O)[C@H]2O)cc1F | -0.68% [at 35.3 µM] (inactive)
4 | O=[N+]([O-])c1ccc(CCO)cc1 | -1.26% (inactive)
5 | CCCCCCCCCCCCCCCCCC(=O)OCCCCCCCCCCCCCC(C)C | 3.32% (inactive)
6 | CC(=O)CCc1ccc(O)cc1 | 1.51% (inactive)
7 | O=C(O)c1ccccc1S | -5.52% [at 35.3 µM] (inactive)
8 | CCCOCC(C)OCC(C)O (stereo not given) | 0.464% (inactive)
9 | O=C(O)c1cccc(C(=O)O)n1 | 4.47% (inactive)
10 | CCCCc1ccc2cccc(S(=O)(=O)O)c2c1 | 0.622% (inactive)
11 | Nc1ccn(C2CO[C@H](CO)O2)c(=O)n1 (stereo not given in full) | -17.4% [at 35.3 µM] (inactive)
12 | C(=C(c1ccccc1)c1ccccc1)c1ccccc1 | 2.77% (inactive)
13 | c1ccc(SCCSc2ccccc2)cc1 | 2.5% (inactive)
14 | CCCCC1CCCCC(=O)O1 (stereo not given) | -0.402% (inactive)
15 | CCCCCCOC(=O)c1ccccc1O | -3.08% (inactive)
16 | C1CCCCCCCCCCC1 | 0.327% [at 15.8 µM] (inactive)
17 | CCC(C)OC(=O)N1CCCCC1CCO (stereo not given) | 1.58% (inactive)
18 | CCCCCCCCCCC1CO1 (stereo not given) | 1.98% (inactive)
19 | C[C@H](O)C(=O)Nc1c(I)c(C(=O)NC(CO)CO)c(I)c(C(=O)NC(CO)CO)c1I | 9.7% [at 35.3 µM] (inactive)
20 | NC(=O)Nc1nc2ccccc2[nH]1 | -0.25% (inactive)

Row | SMILES | viability change, negative = cytotoxic
21 | CCCCN(CCO)CCO | 0.291% (inactive)
22 | CCCc1ccc(N)cc1 | 2.91% (inactive)
23 | Cc1ccc(Nc2ccc(O)c3c2C(=O)c2ccccc2C3=O)cc1 | 3.25% (inactive)
24 | CC(C)=CCC/C(C)=C/C(=O)O | 7.64% (inactive)
25 | CC(CCO)CCCC(C)(C)O (stereo not given) | -3.26% (inactive)
26 | CC(O)CN(CCCN(C)C)CCCN(C)C (stereo not given) | 6.99% (inactive)
27 | OC1OC[C@@H](O)[C@H](O)[C@H]1O (stereo not given in full) | -3.27% (inactive)
28 | COc1cc(O)cc(O)c1 | -3.17% [at 35.3 µM] (inactive)
29 | CCCC(C)CO (stereo not given) | 1.37% (inactive)
30 | CC/C=C\C#N | -4.83% (inactive)
31 | CCC(=O)Nc1cccc(N)c1 | 2.71% (inactive)
32 | CC(C)COC(=O)c1ccccc1O | -2.62% (inactive)
33 | CN(C)CCOC(c1ccc(Cl)cc1)c1ccccn1 (stereo not given) | 0.493% [at 35.3 µM] (inactive)
34 | CC(C)CCOC(=O)CC(C)C | 1.32% (inactive)
35 | CC(C)CCCC(C)CCCC(C)CCCCC(C)CCCC(C)CCCC(C)C (stereo not given) | -3.05% [at 35.3 µM] (inactive)
36 | COC(C(=O)O)c1ccccc1 (stereo not given) | -0.474% (inactive)
37 | C=CCOc1nc(OCC=C)nc(OCC=C)n1 | 2.03% (inactive)
38 | CC(C)(O)C(=O)c1ccc(OCCO)cc1 | 5.68% (inactive)
39 | C=CC(=O)N1CCOCC1 | 0.218% (inactive)
40 | COc1ccc(COC=O)cc1 | -2.82% (inactive)
